Among all 52,000 compounds or so, about 4,300 (8.3%) were called active. This is one part of a sample in which actives are shown more often than they occur. Unmarked numbers belong to inactive results. Cut-off read from the data, not from the text of the source: active = survival mostly below about 52% (no sharp cut-off); inactive = mostly above about 56%.

For 63 compounds, survival results are on record in PubChem BioAssay AID463173 (ICCB-Longwood Screening Facility, Harvard Medical School, 2010).

The subject of this test is DeltatarO mutant. As to the kind of experiment: S. aureus survival, RN4220 and DeltatarO strains – OD600, teichoic acid synthesis inhibitors, primary screen (AID 463173). To be noted: S. aureus RN4220 wild type/DeltatarO growth, OD600, 18 h, stronger effect = lower value, screened at 18.75 µg/mL (by protocol).
As for `CCCN(CCC)C(=O)CSc1nc2sc3c(c2c(=O)n1-c1ccccc1)CCN(C(C)=O)C3`, the survival is 178%.

Turning to `O=C(Nc1c(C(=O)Nc2ccccc2F)oc2ccccc12)c1cc2ccccc2o1`, the survival was 37% (active). Then `CC(NC(=O)c1ccc2c(c1)CCN2S(C)(=O)=O)c1ccccc1` (stereo not drawn), with 91%; and `CCCCOc1cccc(C(=O)N(Cc2sccc2C)C2CCS(=O)(=O)C2)c1` (stereo not drawn), with 73%; and `CCOc1ccccc1NC(=O)CCNS(=O)(=O)c1cccc2nonc12`, with 45% (active). Then `NC(=O)CSc1nnc(COc2cccc3ccccc23)o1`, with 89%; and `CCOc1ccccc1NC(=O)NC1(C(=O)NCc2ccco2)CCCCC1`, with 84%.

Turning to `Cc1ccc(S(=O)(=O)n2nc(-c3ccccc3)nc2NCc2ccccc2Cl)cc1`, the survival is 85%. Take `Cc1ccc(Nc2c3c(nc4nncn24)CCC3)cc1`: the survival is 62%. Then `CCc1ccc(-c2cn3c(n2)sc2cc(C(=O)NC4CCCCCC4)ccc23)cc1`, with 79%; and `Cc1ccc(CNC(=O)CN(c2ccc(C(C)C)cc2)S(=O)(=O)c2c(C)n[nH]c2C)cc1`, with 43% (active).

On to `COc1ccc(C(=O)N(c2ccc(OC)cc2)S(=O)(=O)c2ccc3c(c2)n(C)c(=O)n3C)cc1`, for which the survival is 84%. Then `CC(C)Oc1ccc(CNC(=O)C2=Cc3ccccc3OC2)cc1`, with 67%; and `CCCN1C(C(=O)c2ccccc2)=C(OC(=O)c2ccc(F)cc2)c2ccccc2S1(=O)=O`, with 31% (active); and `CCOc1ccc(NC(=O)CSc2c3c(nc4ccccc24)CCCC3)cc1`, with 88%. Turning to `Cc1ccc(NC(=O)c2ccc(NC(=O)N3CCSc4ncccc43)cc2)c(C)c1`, the survival was 86%. Then `CN(C1CCCCC1)S(=O)(=O)c1ccc2c(c1)c(=O)c(C(=O)NCCc1ccccc1)cn2C`, with 79%; and `Cc1cc(F)ccc1S(=O)(=O)Nc1cc2c(C(=O)O)c(C)oc2c2ccccc12`, with 39% (active); and `CCc1nc2ccccc2n2c(-c3ccccc3)c3c(=O)n(C)c(=O)n(C)c3c12`, with 75%. In the case of `O=C(NCCn1cc(SCc2ccc(Br)cc2)c2ccccc21)c1cccs1`, the survival is 110%. As to `CSc1nc(Nc2ccc(C)cc2C)cc(-c2ccccc2)n1`, the survival is 51%. Then `Cc1ccc(N2CCN(C(=O)c3ccc(Nc4nc5ccccc5n5nnnc45)cc3)CC2)c(C)c1`, with 82%; and `COc1cc(-c2nc3cccc(C)n3c2Nc2ccc3c(c2)OCCO3)ccc1O`, with 76%; and `O=S(=O)(c1ccccc1)c1nc(-c2ccc(F)cc2)oc1N1CCOCC1`, with 90%. Then `O=C(CSc1ccc2ccccc2n1)Nc1nsc(-c2ccc(Cl)cc2)n1`, with 57%; and `Cc1ccc(C(=O)c2cn(Cc3ccc(Cl)cc3)c3nc(C)ccc3c2=O)cc1`, with 34%. Then `COCCn1c(SCC(=O)c2c[nH]c3ccccc23)nc2cc(C(=O)NC(C)C)ccc2c1=O`, with 55%; and `Cc1ccc(NC2=C(c3ccc(C(F)(F)F)cc3)C(=O)c3ccccc32)cc1C`, with 69%; and `COc1ccc(CNC(=O)CN(c2ccccc2)S(=O)(=O)N(C)C)cc1`, with 145%. On to `Cc1ccc(-c2noc(CN(C3CCCCC3)S(=O)(=O)c3ccc(C)cc3)n2)cc1`, for which the survival was 62%. Then `CCN1C(C(=O)c2ccccc2)=C(OC(=O)c2ccc(OC)cc2)c2ccccc2S1(=O)=O`, with 46% (active). In the case of `CCc1cnc2c(c1SCC(=O)NCc1ccc(F)cc1)c(=O)n(C)c(=O)n2C`, the survival was 119%. Then `O=C(CN1C(=O)CC(c2ccco2)Sc2ccccc21)Nc1ccc(Br)cc1` (stereo not drawn), with 75%; and `CCOC(=O)c1sc(NC(=O)c2cc(CC)on2)c(C(=O)OCC)c1C`, with 54%; and `COc1ccccc1N1CCN(c2ncnc3c2cnn3-c2cc(Cl)ccc2C)CC1`, with 124%. Then `COc1ccccc1N1CCN(Cc2cc(COC(C)C)c3cccnc3c2O)CC1`, with 84%.

For the compound `CCOc1ccc(CCNC(=O)CCN2N=C(c3ccc(OC)cc3)CCC2=O)cc1OCC`, the survival is 81%. Then `CCCNC(=O)c1cc2nc(-c3ccc(Br)cc3)cc(C(F)(F)F)n2n1`, with 51% (active).

Turning to `COc1ccc(CCNC(=O)CCc2c(C)nc3c(c(C)nn3-c3ccccc3)c2C)c(OC)c1`, the survival is 53% (active). Turning to `CCCNc1ccc(-c2nc(-c3ccco3)no2)cc1[N+](=O)[O-]`, the survival is 57% (active).

Take `O=C(Nc1ccc(N2CCN(C(=O)c3ccco3)CC2)cc1)c1ccccc1`: the survival is 93%. As to `Cc1cccc(-c2nc3nc(C)cc(N4CCN(c5ccccc5)CC4)n3n2)c1`, the survival was 60%. With `O=C(Nc1cc(F)ccc1F)c1cnn2c(C(F)F)cc(-c3ccccc3)nc12`, the survival is 130%.

Consider `Cc1[nH]n(-c2ccc(Cl)cc2)c(=O)c1C(=O)c1ccccc1`, for which the survival was 40% (active).

For the compound `COc1ccc2oc(=O)cc(CN3CCN(C(=O)c4ccccc4Br)CC3)c2c1`, the survival was 44% (active). Then `CCOc1ccc(-c2cccc(NS(=O)(=O)c3ccccc3C(F)(F)F)c2)nn1`, with 91%. As for `Cc1cc(N2CCCCC2)nc2ccc(NC(=O)CCC(=O)N3CCN(c4ccccc4)CC3)cc12`, the survival is 62%.

`COc1cc(-c2nc3cc(Cl)ccc3o2)cc(OC)c1OC`: the survival was 87%. Then `CCc1ccc(NC(=O)CCCc2nc(-c3ccco3)no2)cc1`, with 81%; and `Cc1ccc(S(=O)(=O)N(CC(=O)Nc2ccc(C(C)C)cc2)Cc2ccccc2)cc1`, with 54%. Then `CCc1ccc(NC(=O)CC2C(=O)N(c3ccc(Cl)cc3)C(=O)N2Cc2ccco2)cc1` (stereo not drawn), with 91%; and `Cc1ccc(C)c(N2CCN(C(=O)c3ccc4[nH]c(C)c(C)c4c3)CC2)c1`, with 80%; and `COc1cccc(-n2cc(C(=O)NCc3cccc(Cl)c3)c3ccccc3c2=O)c1`, with 58% (active). Then `CC(C)N(Cc1nc(-c2ccc(Cl)cc2)no1)C(=O)c1ccco1`, with 68%; and `CCC(C)(C)NC(=O)C1CCN(S(=O)(=O)c2c(C)noc2/C=C/c2ccc(C)cc2)CC1`, with 52% (active); and `CCOc1ccc(S(=O)(=O)c2cc3cccc(OCC)c3oc2=O)cc1`, with 100%.

On to `CN1CCc2nc3sc(C(=O)c4ccc(F)cc4)c(N)c3cc2C1`, for which the survival was 71%.

Take `CC1Cc2cc(S(=O)(=O)CCC(=O)NCc3ccccc3Cl)ccc2N1C(=O)C1CC1` (stereo not drawn): the survival is 89%. As for `CCOc1cccc(CC(=O)N2CCc3c([nH]c4ccccc34)C2c2ccc(SC)cc2)c1OCC` (stereo not drawn), the survival was 107%. Turning to `Cc1ccc(NC(=O)C2CCCN2S(=O)(=O)c2ccc3c(c2)n(C)c(=O)c(=O)n3C)cc1C` (stereo not drawn), the survival is 115%. Then `Cc1ccc(NC(=O)CSc2ccc(-c3cccs3)nn2)cc1Cl`, with 111%. For `O=C(c1ccccc1F)N1CCC(c2nc3c(nnn3Cc3cccc(F)c3)c(=O)[nH]2)CC1`, the survival is 47%.

`COc1ccc(-c2nc(-c3ccccc3)c(-c3ccc(F)cc3)[nH]2)c(OC)c1C`: the survival was 5% (active).
